Assay results from the supplement of paper PMC6555819.

Tests used:
Experiment in all cases: PBM binding z-score (relative to random genomic background probes); higher = stronger binding; sequences stand for … in GC…GCGATTGACAGCGTAGAATGAAGG
[1] = test system: FXR:RXRa (NR concentration 270 nM, RXRa partner concentration 90 nM)
Summary of the method: (§1)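 Probes were double-stranded and carried 34-nt variable regions with direct-repeat seeds, single-nucleotide variants, half-site ablations and random human genomic background sequences, printed on custom Agilent 4×180K protein-binding microarrays. Arrays were incubated 1 h with ligand-free nuclear receptor dimers in PBS pH 7.4, 2% milk, 0.02% Triton X-100, 1 mM DTT, 0.2 mg/mL BSA and 0.4 mg/ml salmon testes DNA. Antibodies against each partner (one per run) detected binding, and scanned fluorescence was regression-normalized. Binding z-scores use the random background probes as reference.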

[2] = test system: LXRa:RXRa (NR concentration 270 nM, RXRa partner concentration 90 nM)
Summary of the method: as §1

[3] = test system: LXRa homodimer (NR concentration 270 nM)
Summary of the method: as §1

[4] = test system: LXRb:RXRa (NR concentration 270 nM, RXRa partner concentration 90 nM)
Summary of the method: as §1

[5] = test system: LXRb homodimer (NR concentration 270 nM)
Summary of the method: as §1

[6] = test system: PPARa:RXRa (NR concentration 270 nM, RXRa partner concentration 90 nM)
Summary of the method: as §1

[7] = test system: PPARg:RXRa (NR concentration 180 nM, RXRa partner concentration 90 nM)
Summary of the method: as §1

[8] = test system: PPARg:RXRa 270nM:90nM, anti-RXR (NR concentration 270 nM, RXRa partner concentration 90 nM)
Summary of the method: as §1

[9] = test system: PPARg:RXRa 30nM:10nM, anti-RXR (NR concentration 30 nM, RXRa partner concentration 10 nM)
Summary of the method: as §1

[10] = test system: PPARg:RXRa 90nM:30nM, anti-RXR (NR concentration 90 nM, RXRa partner concentration 30 nM)
Summary of the method: as §1

Row | Sequence | PBM binding z-score [1] | PBM binding z-score [2] | PBM binding z-score [3] | PBM binding z-score [4] | PBM binding z-score [5] | PBM binding z-score [6] | PBM binding z-score [7] | PBM binding z-score [8] | PBM binding z-score [9] | PBM binding z-score [10]
1 | CGAACTAGCTCAGAACAGGACAGTGAAGGATGAT | -0.682 | -0.642 | -0.0403 | -0.877 | -0.565 | -0.547 | 0.544 | -0.694 | -0.189 | -0.609
2 | TCTTGTAGATCAAAGGTTAATAAAGCCGAAGCCT | 1.43 | 1.96 | 0.26 | 2.03 | 0.175 | 4.63 | 7.9 | 7.38 | 7.95 | 8.32
3 | TGTCAAAGTTCAAAGGTACCGTAAGTATCCACAC | 6.69 | 6.28 | 4.68 | 4.31 | 1.83 | 5.79 | 7.97 | 7.18 | 4.9 | 6.89
4 | TTACCAAGGTGAAAGGTCGCTGATGCACGCCTTG | 2.82 | 2.6 | -0.188 | 2.24 | -0.623 | 5.25 | 8.28 | 8.53 | 7.04 | 9.59
5 | ATATGTCGGTTAAGGGTCATTCAGGTTGGTTCGC | 4.54 | 4.44 | 3.12 | 4.03 | 1.48 | 5.44 | 8.83 | 8.47 | 7.13 | 9.33
6 | GCATATAGGTAAAACAAGGTGAAAGTCCGATTGT | 1.15 | 2.03 | -0.3 | 0.461 | -0.664 | 1.96 | 1.32 | 1.69 | 0.57 | 1.14
7 | GCTCGGAGGACACGGTCAGAGCTTTGTCCGTAGA | -0.337 | -0.705 | -0.568 | -0.918 | -1.3 | -0.523 | -0.859 | -0.893 | -1.3 | -1.06
8 | CATACATGGTCAGCTAGGCCAGAGTAGGGACGGC | -0.504 | -0.26 | -0.736 | -0.962 | -0.25 | -1.12 | 0.342 | -0.789 | -0.741 | -0.753
9 | GCTGCTATGTCAGGTTGGTCAGCTAACGGGTACG | -0.0269 | -0.171 | -0.277 | -0.513 | -0.58 | -0.327 | -0.164 | -0.401 | -0.739 | -0.312
10 | CCGACTGGGGCATAAGGTTACCATTAGCCAGCCC | 0.294 | 0.416 | -0.399 | 0.617 | -1.38 | 1.85 | 2.02 | 3.12 | 0.689 | 2.57
11 | CGTCCGAGGTCAGAGAGGTCAGTGAATGCCGAGT | 6.42 | 5.78 | 3.42 | 5.43 | 0.406 | 5.62 | 4.63 | 5.26 | 2 | 4.02
12 | TAGCCTAGGTCATTGGTCCAGTATAGTACGCATC | 3.97 | 3.31 | 1.33 | 2.7 | 0.535 | 3.56 | 2.48 | 2.55 | 0.941 | 2.27
13 | CCTAGTTGGTCAGGAGGTCAAACACCGGATATGA | 4.57 | 4.4 | 3.59 | 4.03 | 1.06 | 4.55 | 3.32 | 3.96 | 1.67 | 3.26
14 | ATCGAAAGGTCGTGAGCTGAGTATACAGAAAGGC | 4.79 | 3.91 | 0.0249 | 3.03 | 0.117 | 4.86 | 3.35 | 4 | 1.23 | 2.6
15 | GGAACGAGGGCTAAGTTGATAGCATCTGTCGACG | -0.545 | -0.626 | -0.392 | -0.796 | -0.848 | 0.746 | 1.37 | 2.81 | 1.41 | 2.31
16 | CCTACTGGGGCAAGGTTACCATAACGCACAGCCA | 0.343 | 0.654 | -0.167 | 0.621 | -0.484 | 2.59 | 4.74 | 4.44 | 2.15 | 4.29
17 | AGTCAAAGCTCATCTAGGTAACGTAAGATATGCT | -0.387 | -0.578 | -0.275 | -0.318 | -0.689 | 0.0609 | 0.604 | 0.302 | -0.0105 | 0.0855
18 | ACTAGTTAGTCAGCTGAGGTCACACACAATTCGG | 2.63 | 3.5 | 2.52 | 3.72 | 0.931 | 3.87 | 1.72 | 1.98 | 0.769 | 1.49
19 | CCTCGGGGGACAACAGGAGGTCAGAGCTGCCAGA | 2.56 | 3.46 | 1.7 | 3.52 | 4.28 | 3.13 | 1.01 | 1.67 | 0.217 | 1.17
20 | AGTACGAGGGCAATGAGTTGATAGCACGGGTGGC | 0.396 | 0.352 | -0.477 | 0.0796 | -0.401 | 0.795 | 1.08 | 0.242 | -0.0294 | 0.117
21 | GATACAGGGTCAGCTAGAGGCGAGAGTATGGAAA | 4.63 | 2.33 | -0.47 | 2.27 | -0.792 | 4.46 | 3.77 | 3.24 | 1.08 | 1.87
22 | CAAACTAGGTCGCAGAGGTCAAAGTCCGTGCGTA | 5.75 | 6.03 | 5.84 | 5.36 | 1.26 | 5.7 | 7.46 | 6.53 | 4.01 | 6.06
23 | CGAACTAGGTCGTTGACAGGACAGTGAATAGTAA | 0.598 | 0.178 | -0.251 | 0.171 | -0.626 | 1.98 | 2.2 | 2.02 | 0.441 | 1.44
24 | ATCTCTAGGTAAGACTCAGTTCAGCGAAGAACGC | 0.373 | 0.369 | 0.471 | 0.111 | 0.684 | 0.278 | 0.231 | 0.241 | 0.0173 | 0.278
25 | CCTACTGGGCCAAAGGTCATTGAATCCAATGCTC | 4.76 | 5.09 | 3.62 | 4.91 | 0.849 | 6.45 | 11.2 | 9.74 | 10.1 | 10.8
